Compound activity as filed in PubChem.
Rab9 prom act – activators of Rab9 promoter | Huh7 Rab9 promoter-luciferase reporter, luminescence, 24 h | Potency, µM (series often up to 9.22 µM), for the others: top-dose activation, negative = inhibition, usual class: activators | 320,000 compounds, 2.8% hits | AID 485297; note: % of control where 0% means no effect; nearly all actives have a fitted effect of over 60% in size
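Huh7 cells stably carrying a Rab9 promoter-luciferase reporter, 1500 cells per well in OP-MEM I with 10% FBS, treated with compound 24 hours at 37C. Luciferase activity read by luminescence after 10 minutes with Amplite reagent.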
FLuc counter – firefly luciferase modulation, counter-screen for miR-21 project. purified FLuc, Km substrates, luminescence inhibition. Potency, µM (top dose mostly 57.5 µM), inactives show top-dose activity change, negative = inhibition, actives largely listed as inhibitors. 360,000 compounds, 6.9% hits. AID 588342;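 note: plate controls were vehicle for no effect and reference inhibitor for full effect; nearly all actives have a fitted effect of over 55% in size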
Target sequence (P08659 whole entry, looked up): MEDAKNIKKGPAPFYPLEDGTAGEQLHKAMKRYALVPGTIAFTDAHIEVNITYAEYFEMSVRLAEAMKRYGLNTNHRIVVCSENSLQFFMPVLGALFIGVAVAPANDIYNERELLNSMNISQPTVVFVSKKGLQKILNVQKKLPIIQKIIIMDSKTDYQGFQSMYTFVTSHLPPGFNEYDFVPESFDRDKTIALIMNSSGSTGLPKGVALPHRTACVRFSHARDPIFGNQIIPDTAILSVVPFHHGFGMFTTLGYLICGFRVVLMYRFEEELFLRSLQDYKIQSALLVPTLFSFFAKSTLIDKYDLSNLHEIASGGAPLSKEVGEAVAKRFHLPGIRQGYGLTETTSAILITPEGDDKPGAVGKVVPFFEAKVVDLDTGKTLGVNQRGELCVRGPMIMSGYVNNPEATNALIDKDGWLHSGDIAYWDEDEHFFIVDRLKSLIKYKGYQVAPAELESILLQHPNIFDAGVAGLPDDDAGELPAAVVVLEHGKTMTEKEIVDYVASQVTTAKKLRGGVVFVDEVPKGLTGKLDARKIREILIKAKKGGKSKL
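Purified P. pyralis luciferase, 10 nM final, with Km-level 10 uM D-luciferin and 10 uM ATP in 50 mM Tris acetate pH 7.5, 10 mM Mg acetate, 0.01% Tween-20, 0.05% BSA; 6-point qHTS titration about 60 µM downward; luminescence read.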
NPC1 prom act – activators of NPC1 promoter; Huh7 NPC1 promoter luciferase reporter, 24 h; Potency, µM (top dose mostly 9.22 µM), without a hit: at the top dose activation, actives largely listed as activators; 320,000 compounds, 2.4% hits; AID 485313; note: % of control where 0% means no effect; nearly all actives have a fitted effect of over 60% in size
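Luminescence read-out of NPC1 promoter-driven luciferase in stably transfected Huh7 cells; compounds delivered in DMSO and left 24 h at 37C, 5% CO2, qHTS titration format.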
KinaseGlo FLuc – blocks Kinase-Glo luciferase, a counter-screen artifact; AID 1379; Kinase-Glo luciferase, ATP luminescence, 8 min; 200,000 compounds, 0.28% hits; Potency, µM (series often up to 38.3 µM), without a hit: top-dose activity change, negative = inhibition, usual class: inhibitors; Q27757; note: % is set by controls: 0 for no effect and ±100 for the full control effect; nearly all actives have a fitted effect of over 60% in size
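Light output from Kinase-Glo luciferase with luciferin and 10 uM ATP in 50 mM imidazole pH 7.2, KCl, MgCl2, Tween 20, BSA; compound pin-delivered, 8-min ambient incubation, then luminescence read.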
ELG1 genotoxic – induces genotoxicity in HEK293T cells with luciferase-tagged ELG1; 330,000 compounds, 1.3% hits; AID 504466; HEK293T ELG1-luciferase reporter, luminescence, 16 h; Potency, µM (series often up to 46 µM), without a hit: at the highest dose activity change, positive = activation, actives largely listed as activators; note: % of control where 0% means no effect; nearly all actives have a fitted effect of over 60% in size
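HEK293T cells expressing luciferase-tagged ELG1 were treated with compound or DMSO for 16 hr at 37°C. Luciferase activity was then read after 30 min with ONE-Glo at room temperature; rising signal flags genetic stress.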
SMN2 splice up – increases expression of the SMN2 splice variant | HEK293 SMN2-luciferase splicing reporter, luminescence, 30-36 h | Potency, µM (series often up to 46.1 µM), without a hit: at the top dose activity change, positive = activation, hits mostly activators | 210,000 compounds, 2.8% hits; note: % of control where 0% means no effect; nearly all actives have a fitted effect of over 55% in size
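qHTS luciferase splicing reporter: luminescence rises when SMN2 exon 7 is included in transfected HEK293 cells. Compound exposure lasted 30-36 h at 37C, with 4.5 mM final sodium butyrate as control, followed by a ONE-Glo read.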
* hit, by the source's call; ? = inconclusive; / = no result given. The list is not random: actives were taken first. Their share in the collection is about 7.5%. Calls come from the whole dose curve; as a rule, active = well fitted curve in the direction sought with a large enough effect; inconclusive = small, poorly fitted or top-dose-only effect, or another doubt; inactive = no such curve, though single readings can be large; an effect the other way counts as inactive or inconclusive. Potency is the fitted concentration of half-maximal effect.

SMILES | Rab9 prom act | FLuc counter | NPC1 prom act | KinaseGlo FLuc | ELG1 genotoxic | SMN2 splice up
Oc1ccccc1-c1cc(-c2ccccc2Cl)[nH]n1 | / | 0.67µM* | / | 3% | / | 3.5µM*
O=C(Nc1cccc(Cl)c1)Nc1cccc(Cl)c1 | 11% | ? | 13% | -2% | -3% | -12%
Cc1ccc(C(=O)N/N=C\C=C\c2ccccc2[N+](=O)[O-])cn1 | 7% | -6% | 3% | 1% | 0% | -7%
Cc1nc2ccccn2c1C(=O)NCc1ccc2c(c1)OCO2 | 1% | 5% | -7% | -2% | 1% | -38%
Cc1ccn2c(NCc3ccccc3)c(-c3cccs3)nc2c1 | 3.2µM* | 15µM* | ? | -8% | 9% | ?
O=[N+]([O-])c1ccccc1/C=N/Nc1nccnc1Cl | 3.5µM* | 27µM* | ? | ? | ? | 22%
O=C(N/N=C/c1ccc(Br)s1)c1ccco1 | ? | 21µM* | ? | / | ? | /
COc1ccc(Nc2n[nH]c(C)c2[N+](=O)[O-])cc1 | 3.5µM* | ? | 22% | -3% | ? | 29%
COc1ccc(-c2csc(NC(=O)C3=COCCO3)n2)c(OC)c1 | ? | 24µM* | ? | / | 21µM* | /
Clc1ccccc1CSc1snnc1-c1ccccc1 | 29% | 21µM* | 22% | -1% | ? | -10%
CCC(=O)/C=C1/Sc2ccc(OC)cc2N1CCO | -16% | -4% | -1% | -4% | 0% | /
O=C(c1ccco1)N1N=C(c2ccc(Cl)cc2)CC1c1ccco1 (stereo not given) | -1% | ? | -2% | / | -2% | /
COC(=O)c1cc(-c2cccc(OC)c2)on1 | -3% | 12µM* | -2% | -4% | 2% | -11%
CCC(=O)Nc1cccc(NC(=S)NC(=O)c2ccccc2C)c1 | ? | 15µM* | ? | 0% | 0% | 18%
O=C(C#Cc1ccccc1)Nc1cccc(F)c1 | 0% | 4.3µM* | -9% | / | -1% | /
O=C(NCCc1c[nH]c2ccccc12)c1c(Cl)nc2sccn12 | ? | 1% | ? | -4% | 6% | 6%
C=CCN(CC=C)C(=O)c1ccc(OC2CCN(S(=O)(=O)N(C)C)CC2)cc1 | -3% | ? | 1% | 2% | 3% | /
COc1ccc(NC(=O)c2ccc(-c3csc(C)n3)cc2)cc1 | 2.8µM* | 2.4µM* | ? | / | ? | /
Cc1ccc(C)c(NC(=O)CSc2nnc(C3CCCCC3)o2)c1 | 0% | -3% | -2% | / | 8% | /
COc1ccc(NC(=O)CCSc2nc(-c3ccco3)cc(C(F)(F)F)n2)cc1 | / | 0% | / | / | / | -7%
Cc1cc(C)c2nc(-c3ccncc3)cc(C(=O)N3CCN(Cc4ccccc4Cl)CC3)c2c1 | 1% | 15µM* | -1% | / | -14% | /
O=C(c1ccc(COc2ccccc2Br)o1)N1N=C(C(F)F)CC1(O)C(F)F (stereo not given) | -5% | -6% | 0% | -1% | -1% | 5%
CCCOC(=O)c1ccc(OCC(O)Cn2c(C)nc3ccccc32)cc1 (stereo not given) | -31% | 3% | -22% | 1% | 10µM* | -88%
COCCn1c(SCC(=O)Nc2ccc(F)c(Cl)c2)nc2c(oc3ccccc32)c1=O | / | -6% | / | / | / | -1%
CC(C)Oc1ccc(C(=O)NC(Cc2c[nH]c3ccccc23)C(=O)NN)cc1 (stereo not given) | 3% | 12µM* | -3% | / | 2% | /
SMILES | Rab9 prom act | FLuc counter | NPC1 prom act | KinaseGlo FLuc | ELG1 genotoxic | SMN2 splice up
CCN(CC)c1ccc2cc(-c3nc4ccccc4n3C)c(=O)oc2c1 | 16% | 1.9µM* | ? | 15% | ? | ?
COc1ccc(N2C(S)=C(C#N)C(=O)NC2c2ccc(OC)c(OC)c2)cc1 (stereo not given) | -5% | ? | -7% | 0% | 6% | /
COc1ccc(N(C)S(=O)(=O)c2cccc(C(=O)Nc3nc(C)c(C(C)=O)s3)c2)cc1 | 4% | -17% | 2% | / | 0% | /
CCOc1ccc(C2NC(=O)C(C#N)=C(S)N2c2ccc(OC)cc2)cc1OC (stereo not given) | 3% | 21µM* | 3% | 0% | 1% | -6%
O=C(CCCSc1nnnn1-c1ccccc1)c1ccc(F)cc1 | 0% | 0% | 3% | -1% | -6% | -22%
Cc1onc(-c2ccccc2Cl)c1-c1nc(-c2ccncc2)no1 | -4% | 0% | 1% | 0% | 2% | -11%
O=C(Nc1cccc(C(=O)N2CCN(c3ccc(Cl)cc3)CC2)c1)c1nsc2ccccc12 | / | 1.2µM* | / | / | / | /
